Assay results from PubChem BioAssay (Tox21).
Inconclusive results are not listed. Activity calls are given as the source filed them. Unless noted, calls come from the whole dose curve.

How the values were obtained:
[1] = Nuclear factor erythroid 2-related factor 2/antioxidant responsive element (Nrf2/ARE) small molecule agonists: qHTS cell viability counter screen in human keratinocytes (AID 1919968; active = well fitted curve in the direction sought with a large enough effect in the repeat runs; an effect the other way counts as inactive or inconclusive; note: nearly all actives have a fitted effect of over 55% in size)
In short: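 Stably transfected HaCaT (KeratinoSens), 1,500/well. Test agents in DMSO were applied for 23 h, 37 C/5% CO2. CellTiter-Fluor was incubated 1 h before the fluorescence read.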

[2] = target: KiSS-1 receptor (Homo sapiens) (UniProt Q969F8); test: Human kisspeptin (KISS1R) small molecule agonists, calcium flux assay in KISS1R-HEK293 cells (AID 1920064; active = well fitted curve in the direction sought with a large enough effect in the repeat runs; an effect the other way counts as inactive or inconclusive)
Chain of KiSS-1 receptor (Homo sapiens) (Q969F8 whole entry, looked up): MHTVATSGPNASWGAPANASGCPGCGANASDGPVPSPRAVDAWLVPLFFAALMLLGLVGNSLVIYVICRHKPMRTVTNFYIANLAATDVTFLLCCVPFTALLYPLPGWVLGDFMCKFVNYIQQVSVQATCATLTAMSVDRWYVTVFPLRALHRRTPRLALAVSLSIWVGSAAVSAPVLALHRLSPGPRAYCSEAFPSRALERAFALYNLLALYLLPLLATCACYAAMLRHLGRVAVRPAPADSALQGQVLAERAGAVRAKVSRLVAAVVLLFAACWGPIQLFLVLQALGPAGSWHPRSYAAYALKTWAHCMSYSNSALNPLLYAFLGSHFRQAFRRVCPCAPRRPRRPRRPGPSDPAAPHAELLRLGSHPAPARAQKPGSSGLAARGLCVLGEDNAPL
In short: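 After overnight (18 h) culture at 37 C/5% CO2, human KISS1R-HEK293 cells received calcium dye for 1 h, then test compound; emission at 540 nm (excitation 480 nm) was tracked for 3 min.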

[3] = G protein-coupled receptor (GPCR) small molecule agonists, calcium flux assay: HEK293 wild type cell line counter screen (AID 1920065)
In short: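 Following 18 h incubation at 37 C/5% CO2, plates got calcium dye for 1 h; compounds, ATP or DMSO were then pinned in and fluorescence followed kinetically (480/540 nm).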

[4] = p53 small molecule agonists, cell-based qHTS assay with human liver microsomes (AID 1963577);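 note: p53 response element beta-lactamase reporter cells with liver microsomes plus NADPH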
In short: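 With metabolic activation: human liver microsomes (0.5 mg/mL final) plus NADPH (0.5 mg/mL final) added alongside compounds to p53RE-bla cells; 16 h 37 C exposure; beta-lactamase read by LiveBLAzer fluorescence.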

[5] = p53 small molecule agonists, cell-based qHTS assay with rat liver microsomes (AID 1963578)
In short: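 Metabolic activation by rat liver microsomes and NADPH, each 0.5 mg/mL final, added right after compounds to p53RE-bla reporter cells (4,000/well, plated 5 h earlier). 16 h at 37 C, then LiveBLAzer substrate for 2 h at room temperature in the dark; fluorescence read-out.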

[6] = p53 small molecule agonists, cell-based qHTS assay with human liver microsomes: qHTS cell viability counter screen (AID 1963579); note: nearly all actives have a fitted effect of over 45% in size
In short: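 Metabolic activation used human liver microsomes and NADPH, both 0.5 mg/mL final, over 16 hours at 37 C on p53RE-bla cells (4,000/well). Cytotoxicity measured by CellTiter-Glo luminescence, 30 min at room temperature.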

[7] = p53 small molecule agonists, cell-based qHTS assay with rat liver microsomes: qHTS cell viability counter screen (AID 1963580); note: nearly all actives have a fitted effect of over 45% in size
In short: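 Counter screen for cytotoxicity under metabolic activation: rat liver microsomes and NADPH, 0.5 mg/mL final each, added with compounds to p53RE-bla HCT-116 cells; 16 h at 37 C, then ATP luminescence read.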

[8] = p53 small molecule agonists, cell-based qHTS assay: qHTS cell viability counter screen (AID 1963581); note: nearly all actives have a fitted effect of over 45% in size
In short: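 qHTS counter screen: 16 h compound exposure at 37 C of p53RE-bla HCT-116 cells (4,000 per well, seeded 5 h prior), cell viability by ATP luminescence.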

[9] = p53 small molecule agonists, cell-based qHTS assay (AID 1963582; active = well fitted activation curve with a large enough effect in the signal ratio in the repeat runs, not every such curve was filed as active; the % refers to the signal ratio)
In short: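 Measured: fluorescence from cleaved LiveBLAzer substrate. System: p53RE-bla cells, 16 h compound treatment at 37 C, 2 h substrate step at room temperature.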

[10] = cAMP Responsive Elements (CRE) small molecule antagonists, cell-based qHTS assay (AID 1963591; active = well fitted inhibition curve with a large enough effect in the signal ratio in the repeat runs, not every such curve was filed as active; the % refers to the signal ratio)
In short: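 Reporter line CRE-bla HEK 293T in dialyzed-FBS DMEM; cells preincubated 18 h, treated 3 h with compound plus NKH477 (0.25 uM final); LiveBLAzer FRET, 2 h RT.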

[11] = target: Beta-2 adrenergic receptor (Homo sapiens) (UniProt P07550); test: Adrenergic beta2 receptor (ADRB2) small molecule antagonists, cell-based qHTS assay (AID 1963592); note: series mostly up to about 92 µM; nearly all actives have a fitted effect of over 50% in size
Chain of Beta-2 adrenergic receptor (Homo sapiens) (P07550 whole entry, looked up): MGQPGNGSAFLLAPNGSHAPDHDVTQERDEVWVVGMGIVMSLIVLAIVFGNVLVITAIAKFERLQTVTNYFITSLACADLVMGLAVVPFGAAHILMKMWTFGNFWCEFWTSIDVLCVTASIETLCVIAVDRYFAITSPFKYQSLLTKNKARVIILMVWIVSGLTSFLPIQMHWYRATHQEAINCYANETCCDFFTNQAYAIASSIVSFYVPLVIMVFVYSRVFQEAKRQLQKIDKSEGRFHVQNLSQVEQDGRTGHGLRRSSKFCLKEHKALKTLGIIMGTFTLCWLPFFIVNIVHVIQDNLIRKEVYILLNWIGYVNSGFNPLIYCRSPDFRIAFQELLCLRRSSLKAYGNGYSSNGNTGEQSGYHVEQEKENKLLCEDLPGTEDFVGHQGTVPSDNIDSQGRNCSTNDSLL
In short: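 Assay format: CHO-ADRB2 cells, 18-20hr seeding at 37C/5% CO2, then compound plus 1nM isoproterenol agonist mix for 0.5hr RT. Homogeneous time-resolved fluorescence cAMP detection after 1hr, expressed as 665/615 nm ratio.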

[12] = target: Beta-2 adrenergic receptor (Homo sapiens) (UniProt P07550); test: Adrenergic beta2 receptor (ADRB2) small molecule agonists, cell-based qHTS assay (AID 1963593);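 note: CHO cells stably overexpressing human ADRB2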
In short: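 CHO cells stably over-expressing ADRB2 were plated overnight at 37C, then dosed with compounds plus a stimulation mix containing 100uM IBMX and 25uM Ro-20-1724 for 0.5hr at room temperature. cAMP was measured by HTRF competition, 1hr.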

[13] = target: D(2) dopamine receptor (Homo sapiens) (UniProt P14416); test: Dopamine D2 receptor (DRD2) small molecule agonists, cell-based qHTS assay (AID 1963594); note: nearly all actives have a fitted effect of over 35% in size
Chain of D(2) dopamine receptor (Homo sapiens) (P14416 whole entry, looked up): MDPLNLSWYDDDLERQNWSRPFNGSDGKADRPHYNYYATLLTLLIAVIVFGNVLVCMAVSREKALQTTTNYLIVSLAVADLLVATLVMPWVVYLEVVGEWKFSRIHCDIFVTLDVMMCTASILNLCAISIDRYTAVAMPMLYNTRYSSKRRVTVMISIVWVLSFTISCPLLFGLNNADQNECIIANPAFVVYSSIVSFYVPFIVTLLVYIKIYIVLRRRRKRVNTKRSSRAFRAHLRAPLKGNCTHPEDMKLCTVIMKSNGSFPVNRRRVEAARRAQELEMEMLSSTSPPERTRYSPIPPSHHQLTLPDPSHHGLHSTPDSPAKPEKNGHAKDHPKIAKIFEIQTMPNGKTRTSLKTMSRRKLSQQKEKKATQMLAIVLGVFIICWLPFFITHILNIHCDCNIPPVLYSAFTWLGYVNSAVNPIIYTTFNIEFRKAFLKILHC
In short: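 HEK293 cells stably expressing DRD2 were cultured 24 h at 37 C, then given Ro20-1724 (0.1 mM final) and compounds for 10 min at room temperature. NKH477 (200nM) was then added for 30 min. cAMP was read by HTRF.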

[14] = target: D(2) dopamine receptor (Homo sapiens) (UniProt P14416); test: Dopamine D2 receptor (DRD2) small molecule antagonists, cell-based qHTS assay (AID 1963595; active = well fitted inhibition curve with a large enough effect in the signal ratio in the repeat runs, with a control signal flat; the % refers to the signal ratio)
In short: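 Antagonist mode in DRD2-HEK293 cells: after compound addition with 0.1 mM Ro20-1724, cells received quinpirole (12 nM) and NKH477 (200 nM) for 30 min at room temperature; HTRF cAMP read after 1 h detection.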

[15] = target: 5-hydroxytryptamine receptor 2A (Homo sapiens) (UniProt P28223); test: 5-hydroxytryptamine receptor 2A (HTR2A) small molecule antagonists, cell-based qHTS assay (AID 1963586); note: nearly all actives have a fitted effect of over 45% in size
Chain of 5-hydroxytryptamine receptor 2A (Homo sapiens) (P28223 whole entry, looked up): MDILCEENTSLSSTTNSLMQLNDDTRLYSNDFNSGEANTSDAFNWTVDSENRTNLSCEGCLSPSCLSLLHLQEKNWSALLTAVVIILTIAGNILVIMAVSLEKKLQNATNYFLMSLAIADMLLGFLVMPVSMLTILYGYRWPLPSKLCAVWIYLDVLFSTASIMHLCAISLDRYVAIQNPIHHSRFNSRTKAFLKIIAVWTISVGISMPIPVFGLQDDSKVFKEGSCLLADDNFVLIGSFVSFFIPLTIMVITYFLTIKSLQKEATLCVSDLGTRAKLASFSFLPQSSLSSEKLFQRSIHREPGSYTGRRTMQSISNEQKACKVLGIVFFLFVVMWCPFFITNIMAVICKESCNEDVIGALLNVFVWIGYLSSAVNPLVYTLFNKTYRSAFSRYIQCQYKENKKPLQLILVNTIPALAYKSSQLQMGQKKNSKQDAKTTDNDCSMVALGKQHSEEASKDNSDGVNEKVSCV
In short: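 CHO cells stably expressing human HTR2A were plated for 18 h at 37 C, then loaded with calcium dye for 1 h. Compounds were preincubated 5 min at room temperature before DOI (4 nM solution) was added. Kinetic fluorescence was read for 3 min.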

[16] = target: 5-hydroxytryptamine receptor 2A (Homo sapiens) (UniProt P28223); test: 5-hydroxytryptamine receptor 2A (HTR2A) small molecule agonists, cell-based qHTS assay (AID 1963587); note: nearly all actives have a fitted effect of over 30% in size
In short: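 HTR2A-CHO cells, plated 18 h at 37 C/5% CO2, dye-loaded 1 h at 37 C; compounds in DMSO added by pin tool (agonist mode). Intracellular calcium flux read as kinetic fluorescence on FDSS over 2 min at 1 s intervals.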

[17] = target: Muscarinic acetylcholine receptor M1 (Homo sapiens) (UniProt P11229); test: Cholinergic receptor muscarinic 1 (CHRM1) small molecule antagonists, cell-based qHTS assay (AID 1963588); note: nearly all actives have a fitted effect of over 40% in size
Chain of Muscarinic acetylcholine receptor M1 (Homo sapiens) (P11229 whole entry, looked up): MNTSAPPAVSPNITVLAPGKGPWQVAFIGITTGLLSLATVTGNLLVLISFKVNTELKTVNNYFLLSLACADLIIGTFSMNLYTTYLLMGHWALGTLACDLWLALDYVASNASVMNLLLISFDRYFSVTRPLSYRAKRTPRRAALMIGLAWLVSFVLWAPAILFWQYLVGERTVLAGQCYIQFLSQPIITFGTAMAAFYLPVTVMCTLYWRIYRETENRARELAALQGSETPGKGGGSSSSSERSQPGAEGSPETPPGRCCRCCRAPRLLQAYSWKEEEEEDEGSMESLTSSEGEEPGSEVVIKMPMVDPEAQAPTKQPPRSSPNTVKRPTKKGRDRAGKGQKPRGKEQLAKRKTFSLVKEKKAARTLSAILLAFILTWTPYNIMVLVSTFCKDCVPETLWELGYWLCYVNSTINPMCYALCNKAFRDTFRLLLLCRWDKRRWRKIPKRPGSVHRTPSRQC
In short: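 Compounds were tested at 15 concentrations in three independent runs. Dye-loaded CHRM1-CHO cells were exposed 5 min at room temperature before stimulation by acetylcholine added at 50nM. Intracellular calcium was read kinetically on FDSS for 3 min.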

[18] = target: Muscarinic acetylcholine receptor M1 (Homo sapiens) (UniProt P11229); test: Cholinergic receptor muscarinic 1 (CHRM1) small molecule agonists, cell-based qHTS assay (AID 1963589); note: nearly all actives have a fitted effect of over 35% in size
In short: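 Kinetic fluorescence (1 s intervals) of calcium-sensitive dye in human M1 CHO cells after compound addition; cells pre-incubated 18 h at 37 C/5% CO2 and dye-loaded 1 h.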

[19] = cAMP Responsive Elements (CRE) small molecule agonists, cell-based qHTS assay (AID 1963590)
In short: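 Test agents in DMSO were incubated 3 h at 37 C/5% CO2 with CRE-bla HEK 293T cells seeded 18 h earlier; LiveBLAzer B/G FRET substrate was added and read after 2 h at room temperature.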

[20] = target: Gonadotropin-releasing hormone receptor (Homo sapiens) (UniProt P30968); test: Human gonadotropin-releasing hormone receptor (GnRHR) small molecule agonists, calcium flux assay in GnRHR-HEK293 cells (AID 1920063); note: nearly all actives have a fitted effect of over 35% in size
Chain of Gonadotropin-releasing hormone receptor (Homo sapiens) (P30968 whole entry, looked up): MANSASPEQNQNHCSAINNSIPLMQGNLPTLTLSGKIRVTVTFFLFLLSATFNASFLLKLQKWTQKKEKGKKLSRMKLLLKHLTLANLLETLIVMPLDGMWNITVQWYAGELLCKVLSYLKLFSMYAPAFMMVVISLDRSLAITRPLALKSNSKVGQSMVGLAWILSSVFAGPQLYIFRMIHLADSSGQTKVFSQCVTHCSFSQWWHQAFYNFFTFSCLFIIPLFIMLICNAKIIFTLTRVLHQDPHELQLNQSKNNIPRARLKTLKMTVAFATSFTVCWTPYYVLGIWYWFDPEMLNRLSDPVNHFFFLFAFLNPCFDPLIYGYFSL
In short: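 Stable human GnRHR HEK293 line. 18 h plating, then calcium dye for 1 h at 37 C. Agonist-mode compound addition from DMSO stocks; fluorescence monitored 3 min.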

Measured: Potency

CC(O)C(=O)O (stereo not drawn)
inactive: [1] | [2] | [3] | [4] | [5] | [6] | [7] | [8] | [9] | [10] | [11] | [12] | [13] | [14]

CCO[Si](CCCNC(N)=O)(OCC)OCC
inactive: [1] | [2] | [3] | [6] | [7] | [8] | [9] | [15] | [16] | [17] | [18] | [19] | [10] | [11] | [12] | [13] | [14]

CN(C)CCN(Cc1cccs1)c1ccccn1
inactive: [1] | [2] | [4] | [5] | [6] | [7] | [9] | [19] | [10] | [11] | [12] | [13] | [14]

OC[C@@H](O)[C@H](O)[C@H](O)[C@@H](O)CO
inactive: [1] | [2] | [3] | [4] | [5] | [6] | [7] | [8] | [9] | [19] | [11] | [12] | [13] | [14]

CC1=C(/C=C/C(C)=C/C=C/C(C)=C/CO)C(C)(C)CCC1
inactive: [1] | [2] | [3] | [4] | [5] | [6] | [7] | [8] | [15] | [16] | [17] | [18] | [12] | [13] | [14]

CC(=O)OCCOC(C)=O
inactive: [1] | [20] | [2] | [3] | [4] | [5] | [6] | [7] | [8] | [9] | [15] | [16] | [17] | [18] | [19] | [10] | [11] | [12] | [13] | [14]

O=C(Cl)c1c(Cl)c(Cl)c(C(=O)Cl)c(Cl)c1Cl
inactive: [1] | [20] | [2] | [3] | [4] | [5] | [6] | [7] | [8] | [15] | [16] | [17] | [18] | [19] | [10] | [11] | [12] | [13] | [14]

COc1cc(OC)c(C(=O)CCCN2CCCC2)c(OC)c1
inactive: [1] | [20] | [2] | [3] | [4] | [5] | [6] | [7] | [8] | [9] | [19] | [10] | [11] | [12] | [13] | [14]

C=C(C)CNCC
inactive: [1] | [20] | [2] | [3] | [4] | [5] | [6] | [7] | [8] | [9] | [15] | [16] | [17] | [18] | [19] | [10] | [11] | [12] | [13] | [14]
